Data taken from PubChem BioAssay.
Values joined by “and” are separate entries in the source; they are usually repeats but may differ in a detail not shown here. Equal entries are not always repeated. Active and inactive are the calls of the source.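 Rule for the calls, unless noted: active = inhibition at or above 50% relative to wild type and mutant plate controls; inactive = inhibition below 50%.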

Tests used:
[1] = inhibitors of TNFa-induced NFkB p65 translocation, primary screen, imaging, HUVEC, MLSMR starter and 10KST1 sets (AID 438;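 active = inhibition above 20% together with a positive visual image hit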;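 note: compound added about 3h40 before a 20 min TNFalpha stimulation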;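 for inhibition: signal is the nuclear over cytoplasmic p65 intensity ratio per well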); settings: HUVEC TNFa-induced p65 nuclear translocation; cell count: measured here: nuclei count (cytotoxicity indicator), at 2.08 µM unless noted; inhibition: at 2 µM, stronger effect = higher value unless noted
[2] = inhibitors of mutant huntingtin aggregation, primary screen, imaging, exon1htt(103Q)mCFP cells, high-content imaging (AID 483;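 active = visual image review flags a hit and inhibition of aggregation exceeds 20%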;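 note: compound exposure lasted 3 days before fixation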;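 for nuclei count: percent of the per-plate median nuclei count of sample wells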); settings: exon1htt(103Q)mCFP cell line, aggregate imaging, at 2 µM; inhibition of aggregation: stronger effect = higher value; nuclei count: measured here: cell count, toxicity
[3] = inhibitors of E-selectin induction by TNFa, primary screen, imaging, HUVEC, immunofluorescence, MLSMR starter and 10KST1 sets (AID 487;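 active = visually confirmed hit in the image check and inhibition above 20%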;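 for inhibition: signal is fraction of cell area covered by stained E-selectin grains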;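 for nuclei count: 100% = median nuclei count of all wells on the same plate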); settings: HUVEC TNFalpha-induced E-selectin immunofluorescence imaging, at 2 µM; inhibition: stronger effect = higher value; nuclei count: measured here: cell number, toxicity
[4] = DUSP6 inhibitors restoring Erk phosphorylation by chemical complementation, primary imaging in DUSP6-transfected HeLa (AID 609;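 active = compounds giving at least 50% inhibition in the cell-based MKP-3 phosphatase rescue imaging test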;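 for inhibition: phospho-Erk level distribution per well compared with pooled transfected vehicle control wells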); settings: HeLa MKP-3 transfected, phospho-Erk imaging KS statistic, at 10 µM
[5] = biological target: Dual specificity protein phosphatase 6 (Homo sapiens) (UniProt Q16828); test: as above; settings: HeLa MKP-3 transfected, phospho-Erk imaging KS statistic, at 10 µM, stronger effect = higher value
[6] = biological target: Voltage-gated potassium channel subunit beta-2 (Rattus norvegicus) (UniProt P62483); test: KvBeta enzyme negative modulators, primary screen, biochemical, NADPH fluorescence (AID 622;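 active = fluorescence slope higher than the sample average by over 3 SD, cut at about -0.22 in these data, passing the limit was not always enough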;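 note: slope of raw intensity against log time taken from 70 to 1610 s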); settings: recombinant KvBeta, 4-cyanobenzaldehyde reduction, at 10 µM, stronger effect = higher value
[7] = biological target: Voltage-gated potassium channel subunit beta-2 (Rattus norvegicus) (UniProt P62483); test: KvBeta positive modulators, primary screen, biochemical, NADPH fluorescence (AID 623;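 active = NADPH fluorescence slope more negative than the mean of all samples by about 3 SD, 99.7% confidence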;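 note: fluorescence intensity change per second fitted from 20 to 320 s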); settings: Recombinant KvBeta, NADPH fluorescence decrease slope, 10 min; at 10 µM; stronger effect = lower value
[8] = biological target: Alpha-2C adrenergic receptor (Homo sapiens) (UniProt P18825); test: modulators of alpha2C/GIRK thallium flux, primary screen, cell-based, HEK293 alpha2C/GIRK1/2 (AID 624;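 active = fluorescence slope after compound addition differing from the mean of all screened samples at 99.7% confidence, in either direction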;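 note: slope of fluorescence ratio to pre-addition baseline per second over 15 to 24 s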); settings: thallium flux BTC fluorescence, at 10 µM, actives lie on both sides
[9] = inhibitors of larval lipid processing in zebrafish, primary screen, whole organism, PED6 fluorescence, gall bladder and intestine (AID 686;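 active = a full or partial loss of lipid-probe fluorescence in the fish gall bladder, intestine or both, judged by eye; inactive = no fluorescence loss, or compound toxic to the fish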;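 note: larvae 5 to 7 days old with five fish per well; signal comes from phospholipase A2 cleavage of quenched PED6 carried via bile; overnight exposure to compound and PED6 before scoring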); settings: Zebrafish larvae PED6 lipid processing, fluorescence scoring
[10] = inhibitors of Chlamydomonas gravitaxis, primary screen, whole organism, Chlamydomonas reinhardtii, WT vs cilia-less mutant, absorbance, 96-well (AID 463189); settings: OD600 absorbance, 2 days, at 10 µM, stronger effect = higher value;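 note: 0% = wild type cc124 cells in DMSO and 100% = ciliumless bld1 mutant cells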
[11] = inhibitors of Sendai virus-induced IRF3 signaling, primary screen, TLR/RLR signaling modifier project, cell-based, Sendai virus stimulus, luciferase, 10K MLSCN set (AID 602276;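 active = inhibition at or above 50% at 10 µM; inactive = inhibition below 50%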;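 note: firefly luciferase from ISG56 promoter only with Renilla not read in this screen; 0% = Sendai virus plus DMSO and 100% = medium plus DMSO without virus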); settings: HEK293 RL24 IRF3 luciferase reporter, at 10 µM, stronger effect = higher value
[12] = inhibitors of poly I:C-induced TLR3 signaling, primary screen, cell-based, poly I:C stimulus, luciferase, 10K MLSCN set (AID 602277;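 active = inhibition of the reporter signal at or above 50%; inactive = inhibition below 50%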); settings: HEK293-TLR3 RL24 IRF3 luciferase reporter, at 10 µM, stronger effect = higher value
[13] = biological target: Muscarinic acetylcholine receptor M4 (Homo sapiens) (UniProt P08173); test: compounds altering M4/GIRK thallium flux, either direction, primary screen, M4 allosteric agonist project, cell-based, HEK293 M4/GIRK, BTC-AM (AID 625;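 active = fluorescence slope after compound addition differing from the mean of all tested samples at 99.7% confidence, mostly higher but some lower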;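 note: thallium influx through GIRK channels coupled to M4 in HEK293 cells with BTC-AM dye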); settings: at 10 µM, actives lie on both sides
[14] = measured here: cell density z-score
[15] = measured here: nuclear c-Myc green intensity z-score
[16] = measured here: nuclear pErk red intensity z-score, stronger effect = higher value

Sequence of Voltage-gated potassium channel subunit beta-2 (Rattus norvegicus) (P62483 whole entry, looked up): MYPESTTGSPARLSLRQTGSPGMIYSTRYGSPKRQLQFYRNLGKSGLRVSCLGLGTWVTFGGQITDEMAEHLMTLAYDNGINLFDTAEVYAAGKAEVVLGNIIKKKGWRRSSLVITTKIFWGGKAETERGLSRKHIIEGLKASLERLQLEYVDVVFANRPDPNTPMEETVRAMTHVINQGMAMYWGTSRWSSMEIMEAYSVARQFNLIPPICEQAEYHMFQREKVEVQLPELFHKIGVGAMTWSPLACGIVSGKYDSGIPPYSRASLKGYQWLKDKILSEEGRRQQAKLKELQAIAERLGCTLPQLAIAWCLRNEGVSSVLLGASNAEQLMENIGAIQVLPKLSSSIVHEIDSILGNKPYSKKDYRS
Sequence of Dual specificity protein phosphatase 6 (Homo sapiens) (Q16828 whole entry, looked up): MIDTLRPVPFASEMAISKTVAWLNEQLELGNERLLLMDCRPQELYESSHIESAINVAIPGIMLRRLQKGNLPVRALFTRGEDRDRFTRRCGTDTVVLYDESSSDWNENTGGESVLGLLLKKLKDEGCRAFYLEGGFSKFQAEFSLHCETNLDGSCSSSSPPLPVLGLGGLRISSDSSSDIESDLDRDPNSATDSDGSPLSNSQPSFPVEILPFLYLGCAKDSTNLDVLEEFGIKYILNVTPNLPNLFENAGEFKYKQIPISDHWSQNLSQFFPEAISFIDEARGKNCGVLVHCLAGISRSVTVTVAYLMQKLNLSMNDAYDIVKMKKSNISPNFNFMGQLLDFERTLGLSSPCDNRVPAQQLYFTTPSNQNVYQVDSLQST
Sequence of Alpha-2C adrenergic receptor (Homo sapiens) (P18825 whole entry, looked up): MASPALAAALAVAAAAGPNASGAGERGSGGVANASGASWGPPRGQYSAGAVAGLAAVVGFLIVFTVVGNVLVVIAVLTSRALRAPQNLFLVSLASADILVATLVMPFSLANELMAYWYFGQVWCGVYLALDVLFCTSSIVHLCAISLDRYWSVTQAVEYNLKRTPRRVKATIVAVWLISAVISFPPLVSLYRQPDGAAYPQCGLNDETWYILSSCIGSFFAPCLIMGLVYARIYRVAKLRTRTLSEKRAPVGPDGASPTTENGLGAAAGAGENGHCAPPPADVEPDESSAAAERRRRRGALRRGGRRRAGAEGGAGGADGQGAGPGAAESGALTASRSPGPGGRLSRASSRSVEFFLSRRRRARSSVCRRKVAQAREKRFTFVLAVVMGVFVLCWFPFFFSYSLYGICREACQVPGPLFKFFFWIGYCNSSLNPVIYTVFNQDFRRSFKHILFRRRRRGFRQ
Sequence of Muscarinic acetylcholine receptor M4 (Homo sapiens) (P08173 whole entry, looked up): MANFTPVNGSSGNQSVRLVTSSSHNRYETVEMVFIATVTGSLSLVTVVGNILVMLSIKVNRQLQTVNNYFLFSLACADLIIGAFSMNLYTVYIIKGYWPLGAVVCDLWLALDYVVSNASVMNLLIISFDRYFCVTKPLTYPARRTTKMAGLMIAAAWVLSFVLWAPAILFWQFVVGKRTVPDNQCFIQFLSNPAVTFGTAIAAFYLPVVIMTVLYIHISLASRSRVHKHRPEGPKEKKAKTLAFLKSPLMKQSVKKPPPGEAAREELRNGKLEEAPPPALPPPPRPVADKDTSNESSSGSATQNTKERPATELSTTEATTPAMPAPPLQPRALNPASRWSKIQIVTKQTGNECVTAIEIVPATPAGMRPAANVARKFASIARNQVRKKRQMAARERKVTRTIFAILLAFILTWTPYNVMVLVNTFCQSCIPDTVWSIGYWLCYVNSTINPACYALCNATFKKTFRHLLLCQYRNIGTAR

| Structure (SMILES) | cell count [1] | inhibition [1] | inhibition of aggregation [2] | nuclei count [2] [%] | inhibition [3] | nuclei count [3] [%] | z-score [4, 14] | z-score [4, 15] | z-score [4, 16] | inhibition [5] | fluorescence slope [6] | NADPH fluorescence slope [7] | slope [8] | outcome [9] | inhibition [10] | inhibition [11] | inhibition [12] | fluorescence slope [13] |
| --- | --- | --- | --- | --- | --- | --- | --- | --- | --- | --- | --- | --- | --- | --- | --- | --- | --- | --- |
| O=C(CCCN1CCC2(CC1)C(=O)NCN2c1ccccc1)c1ccc(F)cc1 | 564 | 2.1% (inactive) | -20.4% (inactive) | 100 | 3.3% (inactive) | 103 | -2.08 | 0.206 | 3.52 | 3.59% (inactive) | -0.51 (inactive) | -3.9e-05 (inactive) | 0.00481 (inactive) | inactive | 4.76% (inactive) and 18.8% (inactive) | 29.9% (inactive) | 29.3% (inactive) |  |
| NCCc1ccc(O)cc1 | 431 | 6% (inactive) | 11.4% (inactive) | 95.7 | 22.3% (inactive) | 92.7 |  |  |  |  | -0.573 (inactive) | -7e-05 (inactive) |  |  | 7.08% (inactive) | 12.8% (inactive) | 19% (inactive) | 0.00467 (inactive) |
| Cc1ccc(-n2c(O)c(C=NCCN3CCOCC3)c(=O)[nH]c2=O)cc1 | 536 | -3.4% (inactive) | -17.4% (inactive) | 117 | -76.6% (inactive) | 147 | -0.809 | -1.16 | 1.01 | 6.04% (inactive) | -0.418 (inactive) | -4.9e-05 (inactive) | 0.00555 (inactive) | inactive | -5.09% (inactive) | 15.1% (inactive) | 25% (inactive) |  |
| Cc1c(N=Cc2c(O)n(CCc3ccccc3)c(=O)[nH]c2=O)c(=O)n(-c2ccccc2)n1C | 613 | -20.6% (inactive) |  |  | -12.1% (inactive) | 104 | 1.02 | -1.15 | -0.939 | 14.4% (inactive) | -0.465 (inactive) | -1.6e-05 (inactive) | 0.00632 (inactive) | inactive | 41.8% (inactive) |  |  |  |
| COc1ccc(OC)c(C(O)C(C)N)c1 (stereo not given) | 507 | -7.1% (inactive) | 7% (inactive) | 57.3 | -75.2% (inactive) | 108 | -0.1 | 0.202 | 1.18 | 11.3% (inactive) | -0.51 (inactive) | -2.7e-05 (inactive) | 0.0053 (inactive) | inactive | 8.38% (inactive) and -0.435% (inactive) | 4.62% (inactive) | 34.8% (inactive) |  |
| CCCCCCn1c(O)c(C=NC2CCN(Cc3ccccc3)CC2)c(=O)[nH]c1=O | 592 | -3.3% (inactive) | -17.9% (inactive) | 112 | -34.2% (inactive) | 131 | 2 | -0.0485 | 0.697 | 19.3% (inactive) | -0.332 (inactive) | -2.2e-05 (inactive) | 0.0054 (inactive) | inactive | 25.8% (inactive) | 11.7% (inactive) | -13.6% (inactive) |  |
| CC(C)N(CCC(C(N)=O)(c1ccccc1)c1ccccn1)C(C)C (stereo not given) | 539 | -8.5% (inactive) | -2.7% (inactive) | 104 | -22.4% (inactive) | 106 | -0.772 | 0.954 | 0.768 | 9.37% (inactive) | -0.515 (inactive) | -7.6e-05 (inactive) | 0.00456 (inactive) | inactive | 1.35% (inactive) and 4.32% (inactive) and 26.6% (inactive) | 6.44% (inactive) | 34% (inactive) |  |
| CC(NC(C)(C)C)C(=O)c1cccc(Cl)c1 (stereo not given) | 651 | -1.3% (inactive) | 4% (inactive) | 102 | -75.7% (inactive) | 132 | -0.59 | 0.546 | -0.888 | 12.4% (inactive) | -0.447 (inactive) | -3.7e-05 (inactive) | 0.00462 (inactive) | inactive | -4.32% (inactive) and 13.4% (inactive) | 11.7% (inactive) | 29.6% (inactive) |  |
| C[C@H]1CCC/C=C/C2C[C@H](O)CC2[C@H](O)/C=C/C(=O)O1 (stereo not given in full) | 647 | 83.2% (active) | -436% (inactive) | 0.6 | 94.9% (active) | 120 | -0.283 | 0.495 | -0.185 | 23.4% (inactive) | -0.473 (inactive) | -3.1e-05 (inactive) | 0.00536 (inactive) | inactive; toxic | 155% (active) | -44.8% (inactive) | 83% (active) |  |
| CC(C)OC(=O)c1c(N)n(Cc2ccco2)c2nc3ccccc3nc12 | 337 | -5.5% (inactive) |  |  | -136% (inactive) | 108 | -1.01 | 1.4 | -1.07 | -4.7% (inactive) | -0.101 (inactive) | 1e-05 (inactive) | 0.00512 (inactive) | inactive | 1.76% (inactive) |  |  |  |
| CC(C)C(=O)N1CCN(CCN=Cc2c(O)n(C)c(=O)n(C)c2=O)CC1 | 517 | -3.1% (inactive) | -28.7% (inactive) | 138 | -78.2% (inactive) | 112 | 0.289 | -1.08 | 0.644 | 1.9e-07% (inactive) | -0.5 (inactive) | -3.4e-05 (inactive) | 0.00563 (inactive) | inactive | 33.6% (inactive) | -6.82% (inactive) | -2.86% (inactive) |  |
| O=c1[nH]c(=O)n(Cc2ccco2)c(O)c1C=NCCCn1ccnc1 | 506 | -1.7% (inactive) | 4.4% (inactive) | 89.9 | -104% (inactive) | 123 | 0.638 | -0.867 | 0.884 | -0.584% (inactive) | -0.334 (inactive) | -2.4e-05 (inactive) | 0.00606 (inactive) | inactive | 14.1% (inactive) | 8.16% (inactive) | 21.1% (inactive) |  |
| CC(=O)[C@H]1CC[C@H]2[C@@H]3CC[C@H]4C[C@H](O)CC[C@]4(C)[C@H]3C(=O)C[C@]12C | 549 | -11.5% (inactive) | 17.3% (inactive) | 94.7 | -98.9% (inactive) | 100 | -1.19 | -0.45 | 1.1 | -6.41% (inactive) | -0.534 (inactive) | -4.5e-05 (inactive) | 0.00562 (inactive) | inactive | 5.76% (inactive) and -1.15% (inactive) | 10.2% (inactive) | 20.7% (inactive) |  |
| OCCOCC#CCN1CCOCC1 | 582 | 8.1% (inactive) | -15.3% (inactive) | 100 | -167% (inactive) | 137 | -0.584 | 1.05 | 0.188 | 17.8% (inactive) | -0.497 (inactive) | -5.8e-05 (inactive) |  | inactive | -6.14% (inactive) | 19.2% (inactive) | 20.5% (inactive) | 0.006 (inactive) |
| CN1[C@@H]2CC[C@H]1CC(OC(=O)C1C=Nc3ccccc31)C2 (stereo not given in full) | 619 | 0.8% (inactive) | -36% (inactive) | 99.6 | -33.8% (inactive) | 116 | -1.01 | -0.312 | 0.0205 | 8% (inactive) | -0.448 (inactive) | -6.1e-05 (inactive) | 0.00567 (inactive) | inactive | -4.66% (inactive) | -81.8% (inactive) | 52.8% (active) |  |
| C[N+]1(C)[C@@H]2CC(OC(=O)[C@H](CO)c3ccccc3)C[C@H]1[C@@H]1O[C@@H]12 (stereo not given in full) | 542 | -16.3% (inactive) | 19% (inactive) | 107 | -56.7% (inactive) | 129 | -0.698 | -0.0087 | -0.0821 | -0.493% (inactive) | -0.433 (inactive) | 2.1e-05 (inactive) | 0.0054 (inactive) | inactive | 9.4% (inactive) | -2.08% (inactive) | 22.3% (inactive) |  |
| CC(=O)[C@@]1(O)CC[C@H]2[C@@H]3CC=C4C[C@@H](O)CC[C@]4(C)[C@H]3CC[C@@]21C | 618 | -10.4% (inactive) | 4% (inactive) | 99.3 | -57.3% (inactive) | 129 | -0.0512 | -0.687 | -0.36 | 7.39% (inactive) | -0.451 (inactive) | -5.3e-05 (inactive) | 0.00537 (inactive) | inactive | -4.89% (inactive) | 9% (inactive) | 26.8% (inactive) |  |
| CC(=O)OC1N=C(c2ccccc2)c2ccccc2NC1=O (stereo not given) | 428 | -3.5% (inactive) |  |  | 14.8% (inactive) | 88.8 | 0.0297 | -1.27 | -0.528 | 6.04% (inactive) | -0.509 (inactive) | -5.2e-06 (inactive) | 0.00675 (inactive) | inactive | 12.3% (inactive) |  |  |  |
| COc1cccc(-n2c(C)nc3ccccc3c2=O)c1 | 554 | 7.1% (inactive) |  |  | -57.2% (inactive) | 161 | 0.773 | 1.04 | -1.15 | 7.73% (inactive) | -0.353 (inactive) | 2e-05 (inactive) | 0.00545 (inactive) | inactive | -5.87% (inactive) |  |  |  |
| CCCCSP1(=S)NCCCN1 | 430 | -6.2% (inactive) |  |  | -45.8% (inactive) | 139 | 1.38 | -0.994 | 0.0968 | 22.7% (inactive) | -0.484 (inactive) | -0.000231 (inactive) | 0.00525 (inactive) | inactive | 32.8% (inactive) |  |  |  |
